# A selection: hits, their analogues and other compounds. The true share with any hit is near 3.7%.
# NTMT1 inhibitor: blocks human N-terminal methyltransferase 1 activity; NTMT1 MTase-Glo SAH luminescence, purified enzyme; Q9BV86; Potency, µM (doses to about 114 µM), for inactives: at the highest dose activity change, negative = inhibition, actives largely listed as inhibitors; actives 2.5% (n = 59,000); AID 1645870;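 further: potency means the concentration at half of the fitted maximal effect; plate controls were DMSO vehicle for no effect and no enzyme for full effect; nearly all actives have a fitted effect of over 65% in size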
# FH mod: Identification of activators of human fumarate hydratase by quantitative high-throughput screening; Potency, µM (titrated, usually from 79.9 µM), for inactives: top-dose activity change, negative = inhibition, hits mostly inhibitors; Fumarate hydratase, mitochondrial (Homo sapiens), P07954; actives 0.22% (n = 54,000); AID 1347055, 2019; FH coupled MDH/diaphorase resazurin fluorescence, 15 min; further: potency means the concentration at half of the fitted maximal effect; on the % scale 0 is the no-effect control and ±100 the full control effect; the screen sought activators but most active calls are inhibition curves; nearly all actives have a fitted effect of over 45% in size
# Sfp qHTS opt: inhibits purified B. subtilis Sfp PPTase; shares compounds with NTMT1 inhibitor; purified Sfp PPTase enzyme activity, qHTS; Potency, µM (highest dose often 114 µM), for inactives: top-dose activity change, negative = inhibition, actives largely listed as inhibitors; actives 78% (n = 230); AID 540350
# HM489 growth: reduces growth of B. subtilis HM489 strain; shares compounds with NTMT1 inhibitor; Potency, µM (highest dose often 114 µM), without a hit: top-dose activity change, negative = inhibition, usual class: inhibitors; actives 50% (n = 220); B. subtilis HM489 (acpS-) growth, BacTiter-Glo, 5 h
# Sfp PPTase gel: Sfp PPTase inhibition, gel-based detection | Potency, µM (series often up to 250 µM), inactives show top-dose activity change, negative = inhibition, actives largely listed as inhibitors | AID 540355 | purified Sfp PPTase, gel-based product detection | actives 54% (n = 220) | shares compounds with NTMT1 inhibitor
# Sfp SAR2: Sfp phosphopantetheinyl transferase inhibition, SAR round 2; Potency, µM (doses to about 57.1 µM), inactives show top-dose activity change, negative = inhibition, most hits filed as inhibitors; shares compounds with NTMT1 inhibitor; purified Sfp enzyme, PPTase activity, qHTS; actives 87% (n = 230)
# hGST A1-1 inh: inhibits hGST A1-1 in Sfp inhibitor counter-screen. shares compounds with NTMT1 inhibitor. hGST A1-1 enzyme activity counter-screen, qHTS. Potency, µM (series often up to 114 µM), for inactives: at the top dose activity change, negative = inhibition, actives largely listed as inhibitors. 55 tested, under 10 active
# USP2a K63: confirmation of human USP2a inhibitors with K63 diubiquitin substrate; shares compounds with NTMT1 inhibitor; Potency, µM (doses to about 57.5 µM), for inactives: at the highest dose activity change, negative = inhibition, actives largely listed as inhibitors; USP2 cleavage of DiUb K63-3IQF, fluorescence kinetic; actives 80% (n = 30)
# Target sequence (O75604 whole entry, looked up): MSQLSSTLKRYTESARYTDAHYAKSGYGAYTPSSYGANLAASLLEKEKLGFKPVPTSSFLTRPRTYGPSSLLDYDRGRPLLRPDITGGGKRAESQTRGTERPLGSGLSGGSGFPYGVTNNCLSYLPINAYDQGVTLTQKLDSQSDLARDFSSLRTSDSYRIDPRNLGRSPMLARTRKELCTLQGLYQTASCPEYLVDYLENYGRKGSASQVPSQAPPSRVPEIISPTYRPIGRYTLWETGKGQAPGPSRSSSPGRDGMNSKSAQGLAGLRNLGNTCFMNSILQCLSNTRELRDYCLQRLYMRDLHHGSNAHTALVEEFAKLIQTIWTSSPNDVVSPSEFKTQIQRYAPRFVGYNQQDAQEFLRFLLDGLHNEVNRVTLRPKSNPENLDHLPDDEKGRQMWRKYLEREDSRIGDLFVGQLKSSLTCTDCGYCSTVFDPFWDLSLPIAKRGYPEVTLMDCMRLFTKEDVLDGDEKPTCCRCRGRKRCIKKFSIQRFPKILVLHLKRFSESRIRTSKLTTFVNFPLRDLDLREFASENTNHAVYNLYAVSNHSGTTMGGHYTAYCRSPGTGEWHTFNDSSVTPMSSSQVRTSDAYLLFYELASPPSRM
# Casp6 counter: inhibits human caspase-6 in USP2a selectivity assay. shares compounds with NTMT1 inhibitor. Caspase 6 enzyme, Caspase-Glo 6 luminescence. activity change, negative = inhibition, % at 46.1 µM. 30 tested, under 10 active. AID 652277
# HSD17B4 counter: inhibits human HSD17B4, off-target for HPGD inhibitors. shares compounds with NTMT1 inhibitor. purified HSD17B4, estradiol/NAD+, NADH fluorescence. Potency, µM (top dose mostly 57.1 µM), inactives show top-dose activity change, negative = inhibition, actives largely listed as inhibitors. actives 10% (n = 230)
# ALDH1A1 counter: ALDH1A1 (human) inhibition, HPGD counter-screen | actives 93% (n = 230) | shares compounds with NTMT1 inhibitor | Potency, µM (highest dose often 57.1 µM), for inactives: at the highest dose activity change, negative = inhibition, actives largely listed as inhibitors | AID 743195 | recombinant ALDH1A1, NADH fluorescence, propionaldehyde/NAD+
# NNMT counter: counter-screen for NTMT1 inhibitors: human NNMT inhibition | shares compounds with NTMT1 inhibitor | NNMT MTase-Glo luminescence, SAH detection | Potency, µM (top dose mostly 57.1 µM), for inactives: at the highest dose activity, negative = inhibition, actives largely listed as inhibitors | actives 10% (n = 120) | AID 1645878
# Starred values were filed as active, the others as inactive; ? = inconclusive; / = no result given; ! = not active in a repeat; [ ] = remark or other dose. The call rests on the fitted dose curve; in most records, active means well fitted curve in the direction sought with a large enough effect; inconclusive means small, poorly fitted or top-dose-only effect, or another doubt; inactive means no such curve, though single readings can be large; an effect the other way counts as inactive or inconclusive.
SMILES,NTMT1 inhibitor,FH mod,USP2a K63,Casp6 counter,others
Cc1cc(C)nc(NC(=S)N2CC3CN(c4ccc(Cl)cc4C(F)(F)F)CC3C2)c1 (centres undefined),?,/,/,/,Sfp qHTS opt=0.26µM*;Sfp SAR2=0.73µM*;hGST A1-1 inh=?;HSD17B4 counter=-27%;ALDH1A1 counter=8.6µM*
CN(C)c1nc(NC2CCC(NCCc3ccc(Br)cc3OC(F)(F)F)CC2)nc2ccccc12 (centres undefined),35µM*,-9%,/,/,NNMT counter=22µM*
Cc1ccc(S(=O)(=O)Nc2ccccc2C(=O)Nc2nccs2)cc1,25%,/,?,17,
Cc1cc(CS(=O)(=O)c2ccccc2)cc(OCc2ccc(CN3CCC[C@@H]3CO)cc2)c1,8.9µM*!,-5%,/,/,NNMT counter=-6%
Cc1cc(C)nc(NC(=S)N2CCN(c3cccc(S(C)(=O)=O)c3)CC2)c1,?,/,/,/,Sfp qHTS opt=4.7µM*;HM489 growth=15%;Sfp PPTase gel=16µM*;Sfp SAR2=2.9µM*;HSD17B4 counter=-25%;ALDH1A1 counter=15µM*
Cc1ccc(S(=O)(=O)Nc2cnccc2C(=O)Nc2ccncc2)cc1,?,/,-12%,-21,
CCc1cnn2c(NCc3ccc[n+]([O-])c3)cc(N3CCCC[C@H]3CCO)nc12,-15%,/,/,/,
Cc1ccc(S(=O)(=O)Nc2ccccc2C(=O)Nc2nc(-c3ccc(Cl)cc3)cs2)cc1,-5%,/,4%,-7,
Cc1ccc(S(=O)(=O)Nc2ccccc2C(=O)Nc2nc(-c3ccccc3)c(C)s2)cc1,-6%[57.5 µM],/,/,/,
CCc1nc(-c2cccc(C)c2)c(-c2ccnc(NC(=O)c3ccccc3)c2)s1,2%[57.5 µM],-14%,/,/,
C=C1CC[C@@]2(OC1)O[C@H]1CC3[C@@H]4CC=C5C[C@H](O[C@H]6OC[C@@H](O)C(O)[C@@H]6O[C@@H]6O[C@@H](C)[C@H](O)[C@@H](O[C@@H]7O[C@H](CO)[C@@H](O)[C@H](O)[C@H]7O)[C@H]6O)C[C@@H](O)[C@]5(C)C4CC[C@]3(C)[C@H]1[C@@H]2C (some centres undefined),14%[12.6 µM],2%[20.6 µM],/,/,
O=C(Nc1cc2cc[nH]c2cn1)c1ccccc1,22µM*!,-2%,/,/,NNMT counter=14µM*
Cc1ccc(S(=O)(=O)Nc2cc(Cl)ccc2C(=O)Nc2nc(-c3ccccc3)cs2)cc1,27µM*!,-11%[53.3 µM],1.7µM*,-12,
Cc1ccc(S(=O)(=O)Nc2ccc(Br)cc2C(=O)Nc2nc(-c3ccccc3)cs2)cc1,-15%,/,/,/,
